Screening data deposited in PubChem by National Center for Advancing Translational Sciences (NCATS).
Hits are enriched below; roughly 0.92% of the tested compounds scored in any of these assays.
WRN helicase inh = inhibitors of human WRN helicase | Q14191 | actives 0.46% (n = 360,000) | WRN helicase unwinding, fluorescent forked duplex, kinetic | Potency, µM (series often up to 114 µM), usual class: inhibitors | AID 651768; note: nearly all actives have a fitted effect of over 55% in size
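WRN at 20 nM final was preincubated with compound for 15 min at room temperature; reaction started with 100 nM forked duplex oligonucleotide carrying fluorophore and quencher plus 2 mM ATP (final). Unwinding followed kinetically by red fluorescence (ex 525/em 598 nm).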
BLM helicase inh = inhibitors of human Bloom syndrome helicase BLM; Potency, µM (doses to about 56.1 µM), actives largely listed as inhibitors; AID 2528; actives 0.2% (n = 350,000); recombinant BLM DNA unwinding, fluorescence dequenching; P54132; note: nearly all actives have a fitted effect of over 35% in size
L3MBTL1 inh-1 = inhibitors of human L3MBTL1 | AlphaScreen L3MBTL1–H3K9me1 peptide binding | Potency, µM (doses to about 57.1 µM), actives largely listed as inhibitors | actives 0.66% (n = 230,000); note: nearly all actives have a fitted effect of over 60% in size
Target sequence (Q9Y468 whole entry, looked up): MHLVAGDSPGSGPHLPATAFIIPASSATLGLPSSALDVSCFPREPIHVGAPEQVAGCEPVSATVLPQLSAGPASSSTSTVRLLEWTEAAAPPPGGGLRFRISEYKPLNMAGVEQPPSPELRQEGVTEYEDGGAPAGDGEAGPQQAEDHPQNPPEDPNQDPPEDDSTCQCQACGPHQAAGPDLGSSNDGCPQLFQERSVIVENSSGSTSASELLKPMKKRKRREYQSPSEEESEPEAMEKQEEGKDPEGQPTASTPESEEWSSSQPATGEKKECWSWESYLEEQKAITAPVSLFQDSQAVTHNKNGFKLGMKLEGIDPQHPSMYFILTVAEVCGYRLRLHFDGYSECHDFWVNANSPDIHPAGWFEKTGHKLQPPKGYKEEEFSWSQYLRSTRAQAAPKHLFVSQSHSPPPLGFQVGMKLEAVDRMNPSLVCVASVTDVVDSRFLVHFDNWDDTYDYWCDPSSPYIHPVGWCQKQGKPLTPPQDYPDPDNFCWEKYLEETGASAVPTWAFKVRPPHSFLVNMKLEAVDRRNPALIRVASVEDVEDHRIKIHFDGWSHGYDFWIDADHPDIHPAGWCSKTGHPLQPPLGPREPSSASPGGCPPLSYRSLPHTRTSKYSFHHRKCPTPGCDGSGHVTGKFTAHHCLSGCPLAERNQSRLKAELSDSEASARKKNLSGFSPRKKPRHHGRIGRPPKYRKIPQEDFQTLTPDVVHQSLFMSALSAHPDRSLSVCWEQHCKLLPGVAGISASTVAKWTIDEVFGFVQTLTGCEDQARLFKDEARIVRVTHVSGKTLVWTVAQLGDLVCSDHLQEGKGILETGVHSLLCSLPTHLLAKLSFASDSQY
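Read-out is AlphaScreen signal from streptavidin donor and nickel chelate acceptor beads (10 ug/mL final each) bridging L3MBTL1 (50 nM) and biotinylated K9-monomethylated H3(1-15) peptide (75 nM), after 30 min compound exposure at room temperature.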
RECQ1 inh = inhibitors of human RECQ1 DNA helicase; RECQ1 DNA unwinding, red fluorescence kinetic read; P46063; actives 0.54% (n = 240,000); AID 2549; Potency, µM (doses to about 57.3 µM), hits mostly inhibitors; note: nearly all actives have a fitted effect of over 30% in size
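50 nM RECQ1T1 preincubated 15 min with compound in Tris pH 8.0 buffer with MgCl2, DTT, Tween-20 and 2.5 ug/ml poly(dI-dC); started with 200 nM TAMRA/BHQ-2 forked duplex and 2 mM ATP. Unwinding read as fluorescence (525/598 nm), two reads 2 h apart.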
APE1 inh = blocks human APE1 abasic DNA cleavage | actives 0.35% (n = 350,000) | P27695 | recombinant APE1, TAMRA/BHQ-2 abasic DNA cleavage fluorescence | Potency, µM (titrated, usually from 65.8 µM), usual class: inhibitors; note: nearly all actives have a fitted effect of over 55% in size
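Readout is kinetic fluorescence (ex 525, em 598 nm) from cleavage of 50 nM TAMRA/BHQ-2 THF abasic duplex by 0.75 nM APE1, compound added 15 min beforehand at RT.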
L3MBTL1 inh-2 = L3MBTL1 binding inhibition validated; shares compounds with L3MBTL1 inh-1; L3MBTL1 methyl-lysine binding inhibition, biochemical qHTS; Potency, µM, actives largely listed as inhibitors; actives 91% (n = 500); note: nearly all actives have a fitted effect of over 70% in size
L3MBTL1 ctr = AlphaScreen signal inhibition, L3MBTL1 hit counter-screen; shares compounds with L3MBTL1 inh-1; AlphaScreen counterscreen, signal inhibition; Potency, µM (titrated, usually from 57.1 µM), actives largely listed as inhibitors; 500 tested, under 10 active
Numbers stand for hits; - = inactive; ? = inconclusive; . = no result given; [ ] = another dose, or the depositor's remark. Calls come from the whole dose curve; as a rule, active = well fitted curve in the direction sought with a large enough effect; inconclusive = small, poorly fitted or top-dose-only effect, or another doubt; inactive = no such curve, though single readings can be large; an effect the other way counts as inactive or inconclusive.

SMILES	WRN helicase inh	BLM helicase inh	L3MBTL1 inh-1	RECQ1 inh	APE1 inh	L3MBTL1 inh-2	L3MBTL1 ctr
Cc1ccc(NC(=O)CC2SC(=O)N(c3ccccc3)C2=O)cc1 (stereo unspecified)	?	-	-	-	-	.	.
CCOc1ccc(OCCCC(=O)N2CCN(S(=O)(=O)c3ccc(Cl)cc3)CC2)cc1	-	.	32µM	.	-	27	-
N#Cc1c(-c2cccc(Br)c2)no[n+]1[O-]	.	.	.	.	-	.	.
O=C(Cc1ccc(-c2ccccc2)cc1)NCCS(=O)(=O)N1CCN(c2ccc(F)cc2)CC1	.	-	.	.	.	.	.
Cc1ccc2nc(/C(C#N)=C\c3ccc([N+](=O)[O-])o3)[nH]c2c1	-	-	-	-	-	.	.
CCN=C1S/C(=C\c2ccc(-c3cccc(C(=O)O)c3)o2)C(=O)N1CC	-	-	40µM	-	-	24	-
COC(=O)\C(C(C)=O)=C(/C=C/C=C/C=C/N(C)C)N(C)C	21µM	-	7.1µM	25µM	7.9µM	3	?
CC1CC=CC2C1C(=O)N(Cc1ccccc1)C2c1cccc([N+](=O)[O-])c1 (stereo unspecified)	.	-	.	-	-	.	.
Cc1nnc(N2C(=O)c3oc4ccccc4c(=O)c3C2c2ccco2)s1 (stereo unspecified)	?	-	22µM	-	?	?	-
Cc1ccc(S(=O)(=O)Cc2ccc(C(=O)N3CCN(Cc4ccccc4)CC3)o2)cc1	.	-	32µM	-	-	15	-
O=C(O)c1cccc(-n2cccc2/C=C\[N+](=O)[O-])c1	?	-	32µM	-	13µM	21	-
Cc1c(Cl)cccc1NC(=O)CCn1cnnn1	.	-	.	.	.	.	.
CCOC(=O)c1cccc(NS(=O)(=O)c2c(C)nc3sc(C)cn3c2=O)c1	.	-	.	.	.	.	.
COc1ccc(C2=Nn3c(nnc3-c3ccccn3)SC2)cc1OC	-	-	25.1µM	-	-	?	-
Oc1ccccc1N=Cc1c(O)ccc2ccccc12	-	-	28µM	-	-	6	-
O=C(NCCn1cc(SCc2ccccc2Cl)c2ccccc21)c1cccs1	.	-	.	.	.	.	.
O=C(Nc1ccccc1)Nc1ncc([N+](=O)[O-])s1	-	-	-	-	-	.	.
c1coc(-c2nc3ccccc3nc2-c2ccco2)c1	?	15.8µM	31.6µM	?	-	?	-
CCCCCCCC#Cc1ccccc1/C=N/S(=O)C(C)(C)C (stereo unspecified)	.	-[12.4 µM]	.	-[11.5 µM]	?	.	.
CCCCn1c(NS(=O)(=O)c2ccc(C)cc2)c(S(=O)(=O)c2ccccc2)c2nc3ccccc3nc21	-	7.1µM	5µM	-	-	21	-
CC(=O)c1ccc(S(=O)(=O)Nc2c(C)nn(C)c2C)cc1	-[11.6 µM]	.	28.2µM	.	?	?	-
O=C(Nc1nc(-c2ccco2)c(-c2ccco2)s1)c1c(F)cccc1Cl	-	.	?	.	-	.	.
O=C(CSc1nc(=O)n2cc(Cl)ccc2n1)Nc1cccc2ccccc12	-	.	25.1µM	.	-	?	-
O=C(COC(=O)C1CCN(S(=O)(=O)c2cccs2)CC1)c1cc2ccccc2o1	-	-	32µM	-	-	?	-
O=C(Oc1ccccc1F)c1ccc2c(=O)n3c(nc2c1)CCC3	-	.	35µM	.	-	?	-
SMILES	WRN helicase inh	BLM helicase inh	L3MBTL1 inh-1	RECQ1 inh	APE1 inh	L3MBTL1 inh-2	L3MBTL1 ctr
CC1=C2[C@@H]([C@H](C)CC[C@H]2/C=C(\C)C(=O)O)[C@H](O)C1	.	.	.	-	-	.	.
COC(=O)Cc1cc(=O)n(-c2nc3ccccc3[nH]2)[nH]1	-	-	13µM	-	-	6.7	?
Oc1c(Br)cc(Br)cc1CNc1cccc2cccnc12	-[11.6 µM]	?	35µM	.	-	?	-
Cc1ccc(S(=O)(=O)/N=C2\C=C(Nc3ccc(O)cc3)C(=O)c3ccccc32)cc1	?	.	?	.	-	.	.
Clc1ccc(-c2nnc3sc(-c4ccc(Br)o4)nn23)cc1	-	-	-	-	-	.	.
Cc1cc2c(c(=O)o1)[C@H](O)[C@H]1O[C@@H]1C2=O	.	-[12.4 µM]	.	-[11.5 µM]	-[12.4 µM]	.	.
OC1c2ccccc2N=C2CCCN21 (stereo unspecified)	.	-	.	-	-	.	.
CO[C@H]1COC(=O)C/C=C\[C@@H](C)[C@H](OC)COC(=O)[C@H]2CCCN2C(=O)C/C=C\[C@@H]1C	.	-[12.4 µM]	.	-[11.5 µM]	-[12.4 µM]	.	.
